This note sets out measurements from the supplement of paper PMC10338343.

± gives the standard deviation.
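Further: 1 nM active piRISC with 0.1 nM target library at 33 °C single turnover.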

This assay deals with MILI (PIWIL2) piRISC loaded with piRNA #1 (26 nt). The assay is described as follows: pre-steady-state target cleavage rate (min^-1); guide: piRNA #1 5'p-UGAGGUAGUAGGUUGUAUAGUAUCCA; MIWI and MILI are mouse PIWI proteins and EfPiwi is from a freshwater sponge; tags in brackets are library labels; higher = faster piRNA-guided slicing of the target. The following applies: auxiliary factor: 500 nM mouse GTSF1. In short, it runs like this: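 For Cleave-'n-Seq, a transcribed, DNA-blocked target RNA library […] met 1 nM active affinity-purified piRISC with one synthetic guide at 33 °C for 0–8 or 0–960 min in HEPES–potassium acetate buffer, with or without 500 nM GTSF1 partner protein. Uncleaved targets were sequenced and normalised to depth and weakly complementary targets, with three trials pooled and k3 capped at 0.0001 min^-1. A burst-and-steady-state fit supplied the pre-steady-state cleavage rate.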
Turning to GGAGACCUAUGUUUACAACCUACUAGCUCA, the “pre-steady-state target cleavage rate” value is 0.00692 ± 0.0034. With GGAGACCUAUCUAAACAACCUACUUCCUCA, the “pre-steady-state target cleavage rate” value came to 0.0303 ± 0.0063. With GGAGACCUAAGUAUACAACCUACUACGUCA, the “pre-steady-state target cleavage rate” value was found to be 0.0129 ± 0.0032. For GGAGACCUAUCUAUUCAUCCUACUACCUCA, the “pre-steady-state target cleavage rate” value is 0.172 ± 0.021. The figure for GGAGACCUAUCUAUACAACCUACAACCACA is 0.0576 ± 0.014; for GGAGACCAUACUAUACAACGUACUACGUCA it is 0.0148 ± 0.0053.

In the case of GGAGACCUAACUAUACAUCGUACUACCUCA, the “pre-steady-state target cleavage rate” value came to 0.0246 ± 0.0074. The figure for GGAGACCUAUGAUUACAACCUUCUACCUCA is 0.00235 ± 0.0023; for GGAGACCUAUGAUAUCCAACCUACUACCUCA it is 0.0112 ± 0.0022; for GGAGACCUAACUAUUCAACCUACUACCUCA it is 0.138 ± 0.022. As to GGAGUGGAUACUAUUCUACCUACUACCUCA, the “pre-steady-state target cleavage rate” value is 0.19 ± 0.011. For the sequence GGAGACGUUACUAUACAACCAACUACCUCA, the “pre-steady-state target cleavage rate” value stood at 0.0041 ± 0.002. As for GGAGUGGAUACUUUACAACCUACUACCACA, the figure is 0.0946 ± 0.011. As for GGAGAGGAUACUAUACAACCAACUACGUCA, the figure is 0.00609 ± 0.0018; as for “GGAGACCUAUGAUAUGUACCUACUACGAGA [g5:g13:cont:t1A]”, less than 0.0001; as for GGAGACCUAUGUUUACAACCUACAACCUCA, 0.0131 ± 0.0031. As for GGAGUGGAUUCUUUACAACCUACUACCUCA, the figure is 0.16 ± 0.0093; as for GGAGACCUAUGAUUACAUCCAACUACCUCA, 0.00328 ± 0.003; as for GGAGACCUAUGUAUAACAACCUACUACCUCA, 0.0151 ± 0.0041. In the case of GGAGACCUUACUAUAAACCUACUACCUCA, the “pre-steady-state target cleavage rate” value was found to be 0.00481 ± 0.0027. With GGAGACCUUUCUAUACAACCUACUACCACA, the “pre-steady-state target cleavage rate” value was determined as 0.152 ± 0.018.

For the sequence GGAGACCUAUGUAUGCAACCUACUACCUCA, the “pre-steady-state target cleavage rate” value is 0.0637 ± 0.0095. As for GGAGACCUAUGAUAUGUUGCUGACUACCUCA, the figure is less than 0.0001; as for GGAGACCAUACUAUAGAACGUACUACCUCA, 0.00933 ± 0.0017.
